# Key:
# Assay in all cases: PBM binding z-score (relative to random genomic background probes); higher = stronger binding; sequences stand for … in GC…GCGATTGACAGCGTAGAATGAAGG
# [1] = system: FXR:RXRa (NR concentration 270 nM, RXRa partner concentration 90 nM)
# How it was run: (§1)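 Custom Agilent 4×180K protein-binding microarrays carried double-stranded probes. Their 34-nt variable regions held direct-repeat seeds, single-nucleotide variants, half-site ablations and random human genomic background sequences. Arrays were incubated 1 h with ligand-free nuclear receptor dimers in PBS pH 7.4, 2% milk, 0.02% Triton X-100, 1 mM DTT, 0.2 mg/mL BSA and 0.4 mg/ml salmon testes DNA. Antibodies against each partner (one per run) detected binding, and scanned fluorescence was regression-normalized. Binding z-scores use random background probes as reference.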
# [2] = system: LXRa:RXRa (NR concentration 270 nM, RXRa partner concentration 90 nM)
# How it was run: as §1
# [3] = system: LXRa homodimer (NR concentration 270 nM)
# How it was run: as §1
# [4] = system: LXRb:RXRa (NR concentration 270 nM, RXRa partner concentration 90 nM)
# How it was run: as §1
# [5] = system: LXRb homodimer (NR concentration 270 nM)
# How it was run: as §1
# [6] = system: PPARa:RXRa (NR concentration 270 nM, RXRa partner concentration 90 nM)
# How it was run: as §1
# [7] = system: PPARg:RXRa (NR concentration 180 nM, RXRa partner concentration 90 nM)
# How it was run: as §1
# [8] = system: PPARg:RXRa 270nM:90nM, anti-RXR (NR concentration 270 nM, RXRa partner concentration 90 nM)
# How it was run: as §1
# [9] = system: PPARg:RXRa 30nM:10nM, anti-RXR (NR concentration 30 nM, RXRa partner concentration 10 nM)
# How it was run: as §1
# [10] = system: PPARg:RXRa 90nM:30nM, anti-RXR (NR concentration 90 nM, RXRa partner concentration 30 nM)
# How it was run: as §1
Sequence,PBM binding z-score [1],PBM binding z-score [2],PBM binding z-score [3],PBM binding z-score [4],PBM binding z-score [5],PBM binding z-score [6],PBM binding z-score [7],PBM binding z-score [8],PBM binding z-score [9],PBM binding z-score [10]
AGAATGAGGTTATACGTCGATCAGGGAAGAAAGT,2.16,1.54,-0.164,1.29,0.0862,3.16,2.32,2.99,1.45,2.25
CGAAAGAGGGCATGAGTTGATAGCAAATGCCGAT,0.277,0.423,-0.431,0.0383,-0.529,1.7,1.14,1.19,0.0878,0.644
CCTAGCAGGCCAGTCTGGGTCACTCAAGGCTTGA,0.876,0.686,-0.81,0.487,-1.44,2.13,-0.179,0.439,-1.1,0.0493
CCTTACGGGTCACTGACAGGTTATTGCATTTGGA,5.44,4.13,0.625,3.78,0.134,5.14,4.45,4.46,1.42,2.91
CGAACTAGGTCAGAAGAGGACAGTGAAGGATGAT,1.71,1.24,-0.161,0.331,-0.576,3.14,5.79,4.62,2.29,4.02
CGAATTAGGTCATCCAGGACAGTGAATACATTGA,4.75,3.32,0.829,2.55,0.231,5.11,7.49,6.52,3.78,6.07
AGAATGAGGTTAAGCTCAGGGAAACAGAATACAT,2.88,1.94,-0.491,1.79,-0.626,3.77,2.4,2.58,0.895,1.48
TCGAGTAGGATAGTCGGGGCATTCAGCCAACATA,-0.379,-0.526,-0.613,-0.239,-0.624,-0.194,-0.199,0.184,0.98,0.413
ATCTCTAAGTAAAAGTTCAGTGAATCCCGAGGAT,0.433,1.11,1.36,0.807,1.04,1.6,1.9,3.87,2.04,3.47
CTACCAAGGTAAACAAGGTCGTTGATTACTATTC,0.877,1.37,0.268,1.56,-0.376,1.57,0.314,0.42,-0.128,0.258
CGAACTAGGTCATCCTGGACAGTGAATACATTGA,4.25,2.46,0.715,2.21,0.266,4.76,7.88,6.36,3.97,5.92
TCTAGTTGGTCAAAGGTCACACAGTCGAAATGCG,6.26,5.83,4,5.36,1.46,6.64,11.6,9.15,10,11.1
ATACCAAGGAGATCGTGAGGTCGTTGATACTAAC,0.608,0.359,0.339,0.531,-0.481,0.547,0.375,-0.542,-0.0699,-0.394
CCTACTGGGCCATCAGGTAATTGATATCAACGTT,-0.165,-0.235,-0.14,-0.089,-0.373,0.452,1.15,1.85,0.313,1.17
ATCTCTAGGTAAAAGTTCCGTGAATCCCGAGGAT,0.485,0.395,-0.0221,-0.0121,0.845,1.5,2.36,4.22,2.6,3.7
CGTCAAAGTTCAAGGTAACGAAACAGAAAGCAGC,6.35,5.77,2.25,3.3,0.914,4.7,4.6,5.48,2.22,4.42
CCTACTGGGCCATTTAGAGGTCATTGATCATATG,2.82,4.87,8.57,3.98,0.803,3.78,2.24,3.15,0.977,2.11
GATACAGGGTCAAGGCCAGAGCACGCGTATTGAT,6.68,4.17,0.0226,3.67,-0.301,5.48,5.84,5.3,2.03,4.13
AATACAGGGTCATCGTAGTCCAGAGTACGCACAG,7.48,6.18,2.88,4.83,1.9,6.32,7.13,6.38,2.86,4.99
CCGAATAGGTTATGGGGCATTCAGGCAACGGTGA,0.575,0.686,-0.0267,1.02,-0.297,2.16,1.97,3.14,0.896,2.04
TCATATAGGTAATACAGGTGAAACTCGGCATCTA,1.07,1.41,0.63,1.14,0.362,2.28,1.85,2.56,3.88,3.33
ACTATTAGTTGACTGAGGGCAACCGATACGACGC,0.492,0.678,0.199,0.459,0.656,0.506,0.804,0.0428,0.173,0.117
TCGAGAAGGTTACCAATGGGGCATTCAGCTTTCT,0.688,2.9,-0.534,1.76,-0.525,2.11,0.146,1.49,2,1.69
CAAACTAGATCAAGAGGTCAAAGTCCGCTTCCCG,4.72,5.55,6.71,5.21,1.87,5.77,4.08,4.85,2.67,4.71

Sequence,PBM binding z-score [1],PBM binding z-score [2],PBM binding z-score [3],PBM binding z-score [4],PBM binding z-score [5],PBM binding z-score [6],PBM binding z-score [7],PBM binding z-score [8],PBM binding z-score [9],PBM binding z-score [10]
CCGACTGGGGCAAAGCTTACCATACTCAGTACGA,-0.466,-0.638,-0.547,-0.287,-0.784,0.592,1.53,2.52,0.444,2.26
CAAACTAGGTCAACAGGTCAAAGTCCGCTTCCCG,6.05,5.38,3.92,4.38,1.14,6.02,9.26,7.93,6.55,8.02
GCTTACGGGTCAAATGTTATAGCATGAATAGAAT,6.7,4.31,0.0219,4.11,0.827,5.85,6.74,6.08,3.81,5.84
CCTGCTAGGTCATGGGCAGCTAATCTACAGTATG,4.12,2.55,-0.0623,1.29,-0.864,3.72,2.82,3.2,0.94,1.97
ATATGTAGGTTAAGGGTCATTCCGGTTGGTTCGC,5.44,4.91,3.25,4.19,1.33,6.67,11.4,9.69,10.2,11.1
ATCTGTAGGTAAAGTTCAGTGAAAGATCGATAGA,0.691,1.44,1.19,1.01,0.396,2.28,3.37,4.2,2.41,3.78
TCTAGTTGGTCACGGAGGTCTCACACGACGGGTA,0.555,0.613,0.0269,0.437,-0.332,1.16,0.78,1.99,2.94,2.55
ATATGTAGGTTACAGCCGGGTCATTCAGGCTATG,2.26,3.47,0.993,2.28,0.202,4.51,5.97,5.46,2.52,4.67
CCTTACGGGTCACGCCAGGTTATAGCATCGGAGT,6.4,6.03,0.573,4.1,-0.0774,5.57,6.03,6.08,2.72,4.76
AGAACGAGGTTAAGATCAGGGAAACAGAATACAT,2.1,2.05,0.0843,2.09,0.134,3.4,1.98,1.92,0.64,1.61
CCTTACGTGTCACTGACAGGTTATAGCATTTGGA,0.791,1.07,0.634,1.18,0.446,1.29,0.601,0.469,0.356,0.704
TCATATAGGTAATACAGGTGCAAGTCGGCATCTA,0.658,1.85,0.544,0.742,0.358,1.45,1.07,2.35,3.75,3.08
ACTGGGAGGACAAAGGTCAGAGCTACGCCAGTGA,4.45,4.69,2.01,4,1.04,5.24,8.13,7.23,5.7,7.48
TCGAGTAGGTTACCAAGGGGGCATTCAGCTTTCT,1.44,4.34,0.768,4.55,6.02,2.95,1.48,3.04,2.18,2.74
GCATATAGGTTATACAAGGTGAAAGTCCGATTGT,2.85,6.15,1.21,3.08,0.203,2.94,2.19,2.63,0.843,1.98
CGAACTAGGTCAGACCAGGACAGTGAAGGATGAT,1.62,1.04,-0.304,0.246,-0.517,3.36,6.07,5.08,2.19,3.95
TCACATAGGTAAAGGTGAAAGTCGAACGATATGA,1.25,1.8,0.139,1.69,-0.00674,3.07,2.67,3.48,4.04,3.75
TCTAGTTGGTCACGGAGCTCACACACGACGGGTA,0.213,0.0936,-0.438,0.0145,-0.134,0.663,0.998,1.56,2.94,2.33
ATCTCTAGGTAACAGGTTCAGTGAAAGAGAGGAC,0.507,0.677,0.529,0.67,1.09,1.8,2.61,2.9,1.5,2.78
CCTACTGGGGCAAAGGTTACCATACTCAGTACGA,1.74,1.84,0.187,2.41,-0.355,6.15,12.1,10,12.4,12.2
CGTCCAAGGTCAGAGAGTTCAGTGAATGCCGAGT,5.22,4.79,3.36,3,-0.278,3.89,2.14,2.83,0.445,1.82
CAAACTAGGTCACGTAAGGTCAAAGTCGAATGAC,6.98,8.26,7.28,7.56,2.27,6.49,10.1,8.07,6.4,8.05
GTTAGCAGGCCATTTGGGTCACTCAATGACGGGC,0.439,0.0472,-0.523,0.205,-0.589,1.36,0.776,0.698,-0.489,0.0806
CAAACTAGGTCAGAGGTCAAAGTCGAGCCAACCA,7.41,6.65,5.53,6.17,2.6,7.53,13.4,11.1,11.7,12.8

# From the supplement of paper PMC6555819
